Here are results for 15 compounds from PubChem BioAssay.

Values joined by “and” are separate entries in the source; they are usually repeats but may differ in a detail not shown here. Equal entries are not always repeated. Active and inactive are the calls of the source. Unless noted, no rule for the calls is given here.

Test [1] concerns Aerobactin synthetase IucA (Klebsiella pneumoniae). Put plainly: inhibition of K. pneumoniae IucA enzyme – biochemical, Tocris library, absorbance (AID 1345561).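 Also: 100% = enzyme without compound and 0% = no enzyme.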 The conditions noted are these: purified IucA enzyme assay, absorbance (OD) read-out; stronger effect = lower value;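 tested at 8 µM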.
Test [2] is described as follows: viability loss with induced miR-34 in A549 – imaging, A549 dox-inducible miR-34, nuclei and caspase counts, primary screen (AID 1347080;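 active = compounds whose cell count with miR-34 switched on is under 0.7 times the count with it off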). The conditions noted are these: A549 miR-34 inducible, Hoechst nuclei count, 48 h.
Test [3] in a line: galactose survival enhancers in mitochondrial complex I cybrids – cell-based, galactose medium, ATP luminescence, primary screen (AID 1645843;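 active = z-score of at least 1.8 in each of two replicates, scored against plate mean and spread of sample wells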;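 also: positive z means more ATP and so rescue of galactose-driven cybrid death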). To be noted: complex I mutant cybrid cells, 72 h, stronger effect = higher value.
A short description of test [4]: compounds altering circadian rhythm period length – cell-based, LOPAC library, luminescence reporter (AID 2774).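 Also: values are relative to mean of DMSO wells on each plate.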 The conditions noted are these: circadian reporter cells, at 7 µM, actives lie on both sides.
In test [5] the test system is Hepatitis C virus NS3 helicase. Nature of the test: blockers of NS3h binding to ssDNA – biochemical, fluorescence polarization, LOPAC1280 library, primary screen (AID 687035; in the data active = inhibition above about 37%). To be noted: Purified HCV NS3 helicase, Cy5-dT15 ssDNA binding fluorescence polarization; stronger effect = higher value; concentration not given here. (In fluorescence polarisation assays a small probe gives low polarisation when free and higher when bound to something large.)

A short description of test [6]: compounds altering Cy5-DNA-NS3h complex signal – biochemical, LOPAC1280, artefact control for HCV NS3 helicase inhibitor project (AID 687037). To be noted: Cy5-DNA-NS3h complex fluorescence interference counterscreen. Background: A counterscreen serves to expose hits that act by an unwanted route or on another target.
The nature of test [7]: blockers of cellular phospholipid synthesis – cell-based, LOPAC library, screen 4, primary screen (AID 1347384). The conditions noted are these: animal cells, phospholipid biosynthesis inhibition screen; at 10 µM.
In test [8] the test system is Aerobactin synthetase IucA (Klebsiella pneumoniae, hypervirulent). Nature of the test: biochemical IucA inhibition screen of LOPAC library by absorbance (AID 1346212).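 Also: 100% = no compound wells and 0% = no enzyme wells.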 To be noted: IucA enzyme assay, absorbance (OD) readout; stronger effect = lower value;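 tested at 8 µM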.
A short description of test [9]: MELAS cybrid and Rieske KO viability enhancers – cell-based, MELAS cybrids, Rieske KO mouse fibroblasts, CellTiter-Glo, primary screen (AID 1508586;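 active = mean z-score across replicates of 1.96 or higher in either the MELAS or the Rieske mutant cell line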;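 also: z relative to plate mean and SD of compound and empty wells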). The conditions noted are these: low glucose. On the technique in general: In ATP-based viability assays light output follows the ATP content of the culture.
[10] abbreviates: stronger effect = lower value, cell number ratio, induced over uninduced.
[11] abbreviates: measured here: relative caspase fold change +Dox/-Dox.
Where [12] appears, read: measured here: total cells with miR-34 induction, stronger effect = lower value.
Where [13] appears, read: measured here: total cells without miR-34 induction.

The remaining activity is the signal under treatment as a percentage of the control signal. As usually defined, the inhibition is the relative decrease from the control value, in per cent.

In the case of `O=C(O)C1=CCCN(CCOC(c2ccc(C(F)(F)F)cc2)c2ccc(C(F)(F)F)cc2)C1`, in test [1], the remaining activity was 122% (inactive). Also, the results for the fold change in test [2] (setting [10]) and in test [2] (setting [11]) were 0.921 (inactive) and 0.739, respectively. In addition, the cell count in [2] (setting [12]) amounted to 8210; in [2] (setting [13]), 8910. Besides, in test [3], the z-score was 5.47 (active).

With `CCCN(CCC)[C@@H]1CCc2c(OC)cccc2[C@@H]1C`, the remaining activity in test [1] is 103% (inactive). In addition, the fold change in test [2] (setting [10]) was 0.92 (inactive); in [2] (setting [11]), 0.674. Besides, the cell count worked out at 8420 in test [2] (setting [12]) and 9160 in test [2] (setting [13]). Further, the z-score in [3] was 0.925 (inactive).

Consider `Cc1ccc2c(c1)Cc1c(C(=O)NN3CCCCC3)nn(-c3ccc(Cl)cc3Cl)c1-2`, for which the remaining activity in test [1] is 102% (inactive). Besides, the fold change was 0.912 (inactive) in [2] (setting [10]) and 1.23 in [2] (setting [11]). Moreover, the cell count came to 5690 in test [2] (setting [12]) and 6240 in [2] (setting [13]). For the same compound, the z-score in test [3] was -0.67 (inactive).

In the case of `CN1C2CCC1CC(OC(=O)c1cc(Cl)cc(Cl)c1)C2` (stereo unspecified), the period change in test [4] is -0.075 h (inactive). Also, in test [5], the inhibition is -7% (inactive). Further, the fluorescence ratio (interference) in test [6] is 0.9 (inactive). For the same compound, the remaining activity in [1] is 82.7% (inactive). For the same compound, the fold change was 1.08 (inactive) and 0.937 (inactive) in test [2] (stronger effect = lower value); 1.35 and 0.719 in test [2] (setting [11]). The cell count is 8680 and 8550 in test [2] (setting [12]); 8070 and 9130 in test [2] (setting [13]). Moreover, the call in [7] was inactive. Besides, the z-score in [3] is -0.22 (inactive) and 0.04 (inactive).

In the case of `CCCN(CCC)C1Cc2cc(OC)c(OC)cc2C1`, the period change in test [4] is -0.045 h (inactive). Further, in test [5], the inhibition was -2% (inactive). The fluorescence ratio (interference) in test [6] was 1 (inactive). The remaining activity is 120% (inactive) in test [1] and 106% (inactive) in test [8]. The fold change is 0.979 (inactive) and 0.907 (inactive) in test [2] (stronger effect = lower value); 0.924 and 0.563 in [2] (setting [11]). Besides, the cell count in test [2] (setting [12]) is 9280 and 9110; in test [2] (setting [13]), 9480 and 10000. Moreover, in [7], the compound was classed as inactive. For the same compound, in [3], the z-score was 0.43 (inactive) and 0.01 (inactive).

For the compound `COc1ccc(-n2nc(C(F)(F)F)cc2-c2ccc(Cl)cc2)cc1`, the period change in test [4] was 0.125 h (inactive). Besides, the values for the remaining activity in [1] and in test [8] were 119% (inactive) and 109% (inactive), respectively. For the same compound, the figures for the fold change in test [2] (setting [10]) and in test [2] (setting [11]) were 0.91 (inactive) and 0.729, respectively. The values for the cell count in test [2] (setting [12]) and in [2] (setting [13]) were 7020 and 7710, respectively. In [3], the z-score is -0.695 (inactive).

As for `CN(C)c1ccc(/C=C2\CCCN=C2c2cccnc2)cc1`, in test [1], the remaining activity is 94.5% (inactive). For the same compound, the fold change in test [2] (setting [10]) is 0.947 (inactive); in [2] (setting [11]) it was 1.33. For the same compound, the cell count in test [2] (setting [12]) came to 8030; in test [2] (setting [13]) it was 8480. Moreover, the z-score in [3] was -0.4 (inactive).

In the case of `CN(C)CCN(C)CCc1ccc(Cl)c(Cl)c1`, the remaining activity in test [1] was 102% (inactive). In addition, the results for the fold change in [2] (setting [10]) and in [2] (setting [11]) were 0.927 (inactive) and 0.848, respectively. For the same compound, the cell count in test [2] (setting [12]) is 8600; in test [2] (setting [13]) it was 9270. Moreover, the z-score in test [3] was -0.285 (inactive).

For the compound `O=Cc1cn(Cc2ccc(Cl)cc2)c2ccccc12`, the remaining activity in test [1] was 119% (inactive). In addition, the fold change was 0.901 (inactive) in [2] (setting [10]) and 1.34 in [2] (setting [11]). The cell count in test [2] (setting [12]) was 4020; in [2] (setting [13]), 4470. The z-score in test [3] is -0.645 (inactive).

Consider `N[C@@H](Cn1oc(=O)[nH]c1=O)C(=O)O`, for which the inhibition in test [5] was -2% (inactive). In addition, in test [6], the fluorescence ratio (interference) is 1 (inactive). Also, the remaining activity is 106% (inactive) in test [1] and 109% (inactive) in test [8]. The values for the fold change in test [2] (setting [10]) and in test [2] (setting [11]) were 0.917 (inactive) and 0.755, respectively. In addition, the cell count came to 8070 in test [2] (setting [12]) and 8800 in test [2] (setting [13]). Besides, the outcome in [7] was inactive. Also, in [3], the z-score is -0.215 (inactive).

Turning to `C=CCN1CC[C@]2(C)c3cc(O)ccc3CC1[C@@H]2C`, in [1], the remaining activity is 113% (inactive). In addition, the fold change in test [2] (stronger effect = lower value) was 0.961 (inactive); in test [2] (setting [11]), 0.641. Moreover, the cell count came out at 8610 in [2] (setting [12]) and 8960 in [2] (setting [13]). In addition, the z-score in [3] is 0.05 (inactive).

Take `C=CCN1C[C@H](C)N([C@H](c2ccc(C(=O)N(CC)CC)cc2)c2cccc(O)c2)C[C@H]1C`: in test [1], the remaining activity was 99.4% (inactive). Besides, the fold change in test [2] (setting [10]) was 0.929 (inactive); in test [2] (setting [11]) it was 0.728. Besides, the cell count came out at 8160 in test [2] (setting [12]) and 8780 in test [2] (setting [13]). For the same compound, in test [3], the z-score is -0.17 (inactive).

On to `C[C@H]1CCC/C=C/C2C[C@H](O)C[C@H]2[C@H](O)/C=C/C(=O)O1` (stereo partly specified), for which the remaining activity in test [1] was 129% (inactive). In addition, the fold change in test [2] (stronger effect = lower value) is 1.05 (inactive) and 1.09 (inactive); in test [2] (setting [11]) it was 1.17 and 1.67. Also, the cell count in [2] (setting [12]) is 2000 and 1470; in test [2] (setting [13]), 1910 and 1340. Also, in [3], the z-score is -0.56 (inactive).

For `Cc1cc(SCc2sc(-c3ccc(C(F)(F)F)c(F)c3)nc2C)ccc1OCC(=O)O`, the remaining activity in test [1] is 88.1% (inactive). In addition, the fold change in test [2] (setting [10]) is 0.896 (inactive) and 0.953 (inactive) and 0.869 (inactive); in test [2] (setting [11]), 0.54 and 0.363 and 1.57. For the same compound, the cell count in test [2] (setting [12]) was 5150 and 8510 and 7240; in test [2] (setting [13]), 5740 and 8930 and 8330. In addition, the z-score in [9] (MELAS cybrid survival, CellTiter-Glo 48 h, stronger effect = higher value) was -0.492 (inactive); in [9] (Rieske KO mouse fibroblast survival, CellTiter-Glo 72 h), -2.16; in test [3] it was 1.59 (inactive).

On to `CCCN(CCC)C1CCc2cccc(O)c2C1` (stereo unspecified), for which the period change in [4] was -0.07 h (inactive). The inhibition in [5] is 2% (inactive). Further, the fluorescence ratio (interference) in test [6] is 1 (inactive). The remaining activity in test [1] is 106% (inactive). For the same compound, the fold change in test [2] (stronger effect = lower value) is 0.975 (inactive) and 0.957 (inactive); in test [2] (setting [11]) it was 0.862 and 0.742. In addition, the cell count was 10400 and 8490 in test [2] (setting [12]); 10700 and 8870 in [2] (setting [13]). Besides, the call in test [7] was inactive. Also, the z-score in test [3] was 0.025 (inactive) and -0.42 (inactive).
